B2AR arrestin = qHTS assay of beta-arrestin-biased ligands of beta2-adrenergic receptor. Beta-2 adrenergic receptor (Homo sapiens), P07550. beta-arrestin recruitment to beta2AR, cell-based reporter. Potency, µM (doses to about 46.1 µM), usual class: activators. actives 0.02% (n = 330,000). AID 492947, 2010; further: nearly all actives have a fitted effect of over 65% in size
ELG1 repair inh = qHTS screen for small molecules that inhibit ELG1-dependent DNA repair in human embryonic kidney (HEK293T) cells expressing luciferase-tagged ELG1; HEK293T ELG1-luciferase reporter, luminescence, 16 h; DNA damage induced by 5-fluorouridine; Potency, µM (series often up to 46.1 µM), actives largely listed as inhibitors; actives 2.3% (n = 330,000); AID 504467, 2011; further: nearly all actives have a fitted effect of over 55% in size
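In this reporter screen, reduction of luminescence relative to DMSO vehicle indicated activity. Compounds and 5-fluorouridine were added together to 2,000 cells per well, incubated for 16 hr at 37 °C, then developed with ONE-Glo.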
TSHR antag = Antagonists of the Thyroid Stimulating Hormone Receptor: HTS campaign | TSHR-expressing cells, TSH-stimulated cAMP HTRF, 2 h; hits give low values | activity change, negative = inhibition, % at 11.5 µM | actives 0.2% (n = 330,000) | AID 504810, 2011;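 active means activity change below a set negative limit, meaning inhibition stronger than a set level, cut at about -70% in these data; inconclusive means activity change between two set negative limits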
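Cell-based HTRF cAMP assay; TSHR cells + compound, TSH EC80 (4nM final), 2 h, 37 deg C. Lysis with anti-cAMP cryptate and cAMP-d2, 30 min RT, read 665/620 nm.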
RORgamma inh = qHTS for inhibitors of ROR gamma transcriptional activity. Drosophila S2 Gal4-RORgamma UAS-luciferase reporter, 20 h. Potency, µM (series often up to 53.6 µM), actives largely listed as inhibitors. actives 5.4% (n = 310,000). AID 2551, 2010; further: nearly all actives have a fitted effect of over 60% in size
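Luciferase reporter read in Schneider cells carrying Gal4-RORγ (mouse) and UAS-Photinus luciferase; cells given compound 1 h before 700 uM copper sulfate induction, then incubated 20 h at ambient temperature.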
VP16 counter = VP16 counterscreen qHTS for inhibitors of ROR gamma transcriptional activity; Potency, µM (highest dose often 53.6 µM), most hits filed as inhibitors; Drosophila S2 Gal4-VP16 UAS-luciferase, luminescence, 20 h; actives 3.5% (n = 310,000);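 further: Gal4-VP16 expression switched on by copper sulfate through the metallothionein promoter; nearly all actives have a fitted effect of over 50% in size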
ELG1 FLuc counter = qHTS screen for small molecules that inhibit ELG1-dependent DNA repair: Hit Confirmation in Cell-Based Luciferin Assay | shares compounds with ELG1 repair inh | cell-free firefly luciferase luminescence counter-screen, ViewLux | Potency, µM (series often up to 46.1 µM), hits mostly inhibitors | actives 3% (n = 350) | AID 624247, 2012
ELG1-Luc inh = HTS assay for small molecules that inhibit ELG1-dependent DNA repair in human embryonic kidney (HEK293T) cells expressing luciferase-tagged ELG1: Hit Confirmation; shares compounds with ELG1 repair inh; Potency, µM (highest dose often 46.1 µM), usual class: inhibitors; actives 68% (n = 670); HEK293T ELG1-luciferase levels, luminescence; cells co-treated with 5-fluorouridine; further: nearly all actives have a fitted effect of over 55% in size
ELG1-Luc MMS = confirmation of human ELG1 repair inhibitors, MMS stimulated; AID 624249; Potency, µM (series often up to 46.1 µM), hits mostly inhibitors; shares compounds with ELG1 repair inh; HEK293T luciferase-tagged ELG1 level, MMS stimulated; actives 53% (n = 670); further: nearly all actives have a fitted effect of over 60% in size
ELG1 5FU viab = qHTS screen for small molecules that inhibit ELG1-dependent DNA repair: Hit Confirmation with 5FU Viability. shares compounds with ELG1 repair inh. cell viability with 5-FU, ELG1-dependent repair. Potency, µM (series often up to 46.1 µM), actives largely listed as cytotoxic. 670 tested, under 10 active. AID 624250, 2012;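 further: ELG1-luc HEK293T cells cotreated with 5-fluorouridine at 10 µM final; viability measured 16 h after compound addition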
ELG1 MMS cell = qHTS screen for small molecules that inhibit ELG1-dependent DNA repair: Hit Confirmation with MMS Viability; actives 33% (n = 670); Potency, µM (series often up to 46.1 µM), most hits filed as cytotoxic; shares compounds with ELG1 repair inh; Cell viability with MMS, ELG1-dependent DNA repair;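 further: ELG1-luc HEK293T cells co-treated with 10 µM MMS; viability read 16 h after compound addition; nearly all actives have a fitted effect of over 60% in size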
Cell viab unstim = qHTS screen for small molecules that inhibit ELG1-dependent DNA repair: Hit Confirmation with Unstimulated Viability Assay; shares compounds with ELG1 repair inh; actives 8% (n = 900); cell viability counter-screen, unstimulated, luminescence; AID 624252, 2012; Potency, µM (top dose mostly 45.9 µM), actives largely listed as cytotoxic;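 further: compound exposure lasted 16 hours before reading; nearly all actives have a fitted effect of over 55% in size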
FLuc enzyme = qHTS screen for small molecules that inhibit ELG1-dependent DNA repair: Hit Confirmation in Biochemical Luciferin Assay | shares compounds with ELG1 repair inh | purified firefly luciferase, luminescence counter-screen | Potency, µM (titrated, usually from 57.5 µM), most hits filed as inhibitors | actives 10% (n = 350)
Large screens that a line does not name were inactive (follow-up assays come after a bar, where shown). This is a sample that favours compounds with a hit; in the whole collection about 7.5% have one here. Unless noted, the call rests on the fitted dose curve; in most records, active means well fitted curve in the direction sought with a large enough effect; inconclusive means small, poorly fitted or top-dose-only effect, or another doubt; inactive means no such curve, though single readings can be large; an effect the other way counts as inactive or inconclusive.

COc1cc(C(=O)N(C)CC2CCN(CCc3cccc(C(F)(F)F)c3)CC2)ccc1C	none
CCN(CC)c1ccc(S(=O)(=O)N2CCOCC2)cc1NC(=O)COC(=O)/C=C/c1ccc(C)o1	ELG1 repair inh inconclusive (no result: RORgamma inh, VP16 counter)
Cc1ccccc1OCC(=O)N/N=C/c1ccncc1	VP16 counter inconclusive
COc1ccc(-c2cc(C(F)(F)F)n3ncc(C(=O)NCc4ccco4)c3n2)cc1	ELG1 repair inh 1.3µM | ELG1 FLuc counter inactive | ELG1-Luc inh 1.8µM | ELG1-Luc MMS inconclusive | ELG1 5FU viab inconclusive | ELG1 MMS cell inactive | Cell viab unstim inactive | FLuc enzyme inactive
CCc1cc(C(=O)Nc2nc(-c3ccccn3)cs2)sc1C	none (no result: RORgamma inh, VP16 counter)
CCCCn1c(N)c(-c2nc3ccccc3o2)c2c([N+](=O)[O-])nn(C)c(=O)c21	ELG1 repair inh inconclusive | ELG1-Luc inh inconclusive | ELG1-Luc MMS inactive | ELG1 5FU viab inconclusive | ELG1 MMS cell inactive | Cell viab unstim inactive
COc1ccc(C(=O)Nc2cc(C)on2)c(OC)c1	ELG1 repair inh inconclusive
CCC[N+]1(CC#CCC(c2ccccc2)c2ccccc2)CCCCC1	ELG1 repair inh 2.3µM | ELG1-Luc inh inconclusive | ELG1-Luc MMS 2.2µM | ELG1 5FU viab inactive | ELG1 MMS cell 2.8µM | Cell viab unstim inconclusive
COc1ccc(-c2nnc3ccc(SCC(=O)Nc4nc5ccccc5s4)nn23)cc1OC	ELG1 repair inh 0.52µM | ELG1 FLuc counter inactive | ELG1-Luc inh 0.63µM | ELG1-Luc MMS inactive | ELG1 5FU viab inconclusive | ELG1 MMS cell inactive | Cell viab unstim inconclusive | FLuc enzyme inconclusive
Cc1cccc(NC(=O)C2CCN(c3ncnc4c3nc3n4CCCCC3)CC2)n1	ELG1 repair inh 1.8µM, RORgamma inh inconclusive | ELG1 FLuc counter inactive | ELG1-Luc inh 5µM | ELG1-Luc MMS inconclusive | ELG1 5FU viab inconclusive | ELG1 MMS cell inactive | Cell viab unstim inconclusive | FLuc enzyme inactive
NS(=O)(=O)c1ccc(NC(=O)CSc2cn[nH]n2)cc1	none
Cc1cc(OCC(=O)Nc2ccncc2)cc(C)c1Cl	ELG1 repair inh 2.59µM (no result: RORgamma inh, VP16 counter) | ELG1-Luc inh inconclusive | ELG1-Luc MMS 2.5µM | ELG1 5FU viab inactive | ELG1 MMS cell 2.5µM | Cell viab unstim inactive
Cc1ccc(S(=O)(=O)N2CCN(C(=O)CSc3ncn[nH]3)CC2)cc1	none (no result: RORgamma inh, VP16 counter)
O=C(NCc1ccccc1)[C@]1(C(F)(F)F)C[C@H](CCCO)CCCO1	none (no result: B2AR arrestin, ELG1 repair inh, TSHR antag)
COC(=O)c1cc(NC(=O)c2cc(-c3ccc(C(F)(F)F)cc3)oc2C(F)(F)F)ccc1N1CCOCC1	ELG1 repair inh inconclusive
Cc1cc(C(=O)COC(=O)c2cccnc2Cl)c(C)n1C	ELG1 repair inh inconclusive (no result: TSHR antag, RORgamma inh, VP16 counter) | ELG1 FLuc counter inactive | Cell viab unstim inconclusive | FLuc enzyme 0.259µM
COC(=O)c1ccccc1NC(=O)C1CCN(c2ncnc3c2nc2n3CCCCC2)CC1	ELG1 repair inh inconclusive, RORgamma inh inconclusive | ELG1 FLuc counter inactive | ELG1-Luc inh 11µM | ELG1-Luc MMS inconclusive | ELG1 5FU viab inconclusive | ELG1 MMS cell inactive | Cell viab unstim inactive | FLuc enzyme inactive
Cc1ccc2c(c1)C1CC(C)(O2)N(c2cccc(C(=O)NC3CCN(Cc4ccccc4)CC3)c2)C(=O)N1 (stereo not given)	none
COCCNC(=O)c1c(N)n(CCC2=CCCCC2)c2nc3ccccc3nc12	ELG1 repair inh inconclusive
CCCCCC1=C2CNC(CCC)(C(=O)OC)C=C2C(C)C1=O (stereo not given)	none (no result: B2AR arrestin, ELG1 repair inh, TSHR antag)
COc1ccc(NC(=O)C2CCN(c3nc(C)nc4c3CCC4)CC2)cc1	ELG1 repair inh 0.73µM, RORgamma inh inconclusive, VP16 counter inconclusive | ELG1 FLuc counter inactive | ELG1-Luc inh inconclusive | ELG1-Luc MMS 5µM | ELG1 5FU viab inactive | ELG1 MMS cell 5µM | Cell viab unstim inconclusive | FLuc enzyme inactive
O=C(Cc1ccc(OCCCc2ccccc2)cc1)NO	none (no result: B2AR arrestin, ELG1 repair inh, TSHR antag, RORgamma inh, VP16 counter) | Cell viab unstim inactive
CC(=O)Nc1ccc(NC(=O)COc2ccc(Br)cc2C)cc1	none
CCCCNc1nc2c(c(=O)n(Cc3ccccc3)c(=O)n2C)n1C	ELG1 repair inh inconclusive
Cc1cc(C)cc(NC(=O)N2CCCC2C(=O)Nc2ccc(-n3cnnn3)cc2)c1 (stereo not given)	ELG1 repair inh inconclusive | ELG1-Luc inh inconclusive | ELG1-Luc MMS inactive | ELG1 5FU viab inconclusive | ELG1 MMS cell inactive | Cell viab unstim inactive
CCCN1CCN(C(=O)C2CCN(c3ncnc4c3nc3n4CCCCC3)CC2)CC1	none | ELG1 FLuc counter inactive | ELG1-Luc inh inactive | ELG1-Luc MMS inconclusive | ELG1 5FU viab inactive | ELG1 MMS cell inconclusive | Cell viab unstim inactive | FLuc enzyme inactive

Assay outcomes from PubChem.
